# Data as given in PubChem BioAssay (Tox21).
# Records with an inconclusive call do not appear. Calls of active or inactive are those of the source. Unless noted, calls come from the whole dose curve; as a rule, active = well fitted cell-killing curve with a large enough effect in the repeat runs; inconclusive = weak or mixed curves; inactive = flat fitted curve, though single readings scatter.
# System: not listed separately
# Assay: qHTS assay to identify small molecule antagonists of the estrogen receptor beta (ER-beta) signaling pathway - cell viability counter screen (AID 1259382);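 note: HEK293T cells carrying ER-beta-UAS-bla reporter stimulated with estradiol; nearly all actives have a fitted effect of over 55% in size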
# Conditions: ER-beta-UAS-bla HEK293T viability, CellTiter-Glo luminescence, 16 h; series mostly up to 92.4 µM
# Procedure, shortened: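 In this multiplexed counter screen, cells were seeded at 2,000 per well in medium with 2% charcoal-stripped FBS and incubated 6 hr before compound and 1nM final E2 were added. Sixteen hours later, ATP-based luminescence reported viability.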
# % is set by controls: 0 for no effect and ±100 for the full control effect.
SMILES,outcome,"activity change, negative = cytotoxicity"
CN(C)C(=O)Oc1cccc([N+](C)(C)C)c1,inactive,–
CCN[C@@H]1C[C@H](N)[C@@H](OC2OC(CN)=CCC2N)[C@H](O)[C@H]1O[C@H]1OC[C@](C)(O)[C@H](NC)[C@H]1O (some centres not stated),–,16.4% [at 0.349 µM] (inactive)
O=C(O)CNC(=O)c1ccc(CO)o1,inactive,–
CC(C)(C)C(=O)Oc1ccc(S(=O)(=O)Nc2ccccc2C(=O)NCC(=O)O)cc1,inactive,–
CN(C)CCN(C)CCN(C)C,inactive,–
Cc1c(N)c(=O)n(-c2ccccc2)n1C,inactive,–
NCCCC[C@H](N[C@@H](CCc1ccccc1)C(=O)O)C(=O)N1CCC[C@H]1C(=O)O,inactive,–
Nc1ccn([C@@H]2O[C@H](CO)[C@@H](O)C2O)c(=O)n1 (some centres not stated),inactive,–
CC(C(=O)O)c1cccc(Oc2ccccc2)c1 (configuration not stated),inactive,–
O=C(O)CCCC[P+](c1ccccc1)(c1ccccc1)c1ccccc1,inactive,–
COc1cc(C)nc(-n2nc(C)cc2OC)n1,inactive,–
CCCCCCCCCCCCCCCCCCO,inactive,–
CC12CCC(C(=O)C1=O)C2(C)C (configuration not stated),inactive,–
Cc1ccc(C(=O)c2ccc(CC(=O)O)n2C)cc1,inactive,–
C[N+]1(C)CCCC(OC(=O)C(O)(c2ccccc2)c2ccccc2)C1 (configuration not stated),inactive,–
CCCCCCCCCCCCCCC(=O)O,inactive,–
NCCCC(N)(C(=O)O)C(F)F (configuration not stated),inactive,–
Cc1coc2ccccc2c1=O,inactive,–
CC(C)COC(=O)c1ccc(N)cc1,inactive,–
CN1[C@@H]2CC[C@H]1CC(OC(=O)C(O)c1ccccc1)C2 (some centres not stated),inactive,–
COc1cccc(OC)c1C(=O)N[C@@H]1C(=O)N2[C@@H]1SC(C)(C)[C@@H]2C(=O)O,inactive,–

# Biological target: Estrogen receptor (Homo sapiens) (UniProt P03372)
# Sequence (P03372 whole entry, looked up): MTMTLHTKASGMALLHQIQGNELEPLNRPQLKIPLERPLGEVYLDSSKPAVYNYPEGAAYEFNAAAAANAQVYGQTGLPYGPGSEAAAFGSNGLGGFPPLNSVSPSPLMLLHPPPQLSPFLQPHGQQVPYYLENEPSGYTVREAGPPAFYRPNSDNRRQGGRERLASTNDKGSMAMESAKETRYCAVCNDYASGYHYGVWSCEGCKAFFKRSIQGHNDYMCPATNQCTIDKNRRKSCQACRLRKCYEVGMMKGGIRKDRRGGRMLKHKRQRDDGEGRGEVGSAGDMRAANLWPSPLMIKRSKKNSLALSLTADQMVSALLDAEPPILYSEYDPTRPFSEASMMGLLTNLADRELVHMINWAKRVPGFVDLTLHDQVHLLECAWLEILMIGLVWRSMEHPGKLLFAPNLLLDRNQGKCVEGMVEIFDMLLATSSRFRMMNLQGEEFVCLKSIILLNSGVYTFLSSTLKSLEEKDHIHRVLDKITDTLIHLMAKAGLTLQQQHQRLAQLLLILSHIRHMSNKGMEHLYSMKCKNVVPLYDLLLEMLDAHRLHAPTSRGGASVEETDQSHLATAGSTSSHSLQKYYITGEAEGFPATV
# Assay: qHTS assay to identify small molecule agonists of the estrogen receptor alpha (ER-alpha) signaling pathway in the presence of an antagonist (AID 1259383; calls by dose curve; note: top concentration of the series differs between compounds; nearly all actives have a fitted effect of over 15% in size)
# Conditions: VM7Luc4E2 cells, ERE-luciferase, +ICI-182,780, 22 h; series mostly up to 92.4 µM
# Procedure, shortened: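 Stably transfected VM7Luc4E2 reporter cells, kept 5 days in charcoal-stripped serum, received ICI-182,780 at 10.0nM final before compound addition. Following 22hr incubation at 37C and 5% CO2, luciferase signal was read by luminescence.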
SMILES,activation,outcome
CCCCN1C=CN(C)C1,0.706% [at 19 µM] (inactive),–
CCCC(C)C(=O)OCC (configuration not stated),–,inactive
C[C@H]1C[C@H]2[C@@H]3CCC4=CC(=O)C=C[C@]4(C)[C@H]3C(=O)C[C@]2(C)[C@@]1(O)C(=O)CO,–,inactive
CO/N=C(\C(=O)N[C@@H]1C(=O)N2C(C(=O)O)=C(CSc3nc(=O)c(O)nn3C)CS[C@H]12)c1csc(N)n1,–,inactive
CC(=O)N[C@H]1[C@H]([C@H](O)[C@H](O)CO)OC(C(=O)O)=C[C@@H]1N=C(N)N,–,inactive
CCOc1ccc2nc(S(N)(=O)=O)sc2c1,–,inactive
CNCC(O)c1ccc(O)c(O)c1 (configuration not stated),–,inactive
O=C(O)CC(C(=O)O)S(=O)(=O)O (configuration not stated),–,inactive
CC(=O)C1CCCCC1=O (configuration not stated),–,inactive
CO[C@@]1(NC(=O)C(C(=O)O)c2ccc(O)cc2)C(=O)N2C(C(=O)O)=C(CSc3nnnn3C)CO[C@@H]21 (some centres not stated),–,inactive
CN(C)C(=O)Oc1cccc([N+](C)(C)C)c1,–,inactive
O=C(O)CNC(=O)c1ccc(CO)o1,–,inactive
CC(C)(C)C(=O)Oc1ccc(S(=O)(=O)Nc2ccccc2C(=O)NCC(=O)O)cc1,–,inactive
CN(C)CCN(C)CCN(C)C,–,inactive
Nc1ccn([C@@H]2O[C@H](CO)[C@@H](O)C2O)c(=O)n1 (some centres not stated),–,inactive
O=C(O)CCCC[P+](c1ccccc1)(c1ccccc1)c1ccccc1,–,inactive
CCCCCCCCCCCCCCCCCCO,–,inactive
Cc1ccc(C(=O)c2ccc(CC(=O)O)n2C)cc1,–,inactive
C[N+]1(C)CCCC(OC(=O)C(O)(c2ccccc2)c2ccccc2)C1 (configuration not stated),–,inactive
CCCCCCCCCCCCCCC(=O)O,–,inactive
CN1[C@@H]2CC[C@H]1CC(OC(=O)C(O)c1ccccc1)C2 (some centres not stated),–,inactive
